TDP1 cell noCPT – qHTS for Inhibitors of human tyrosyl-DNA phosphodiesterase 1 (TDP1): qHTS in cells in absence of CPT | AID 686978, 2013 | 420,000 tested, 15% active | Potency, µM (highest dose often 46.2 µM), for the others: top-dose activity change, negative = growth inhibition, most hits filed as inhibitors | DT40 Tdp1-/- hTDP1 cells, no CPT, ATP luminescence, 48 h; note: potency is the fitted concentration of half-maximal effect; nearly all actives have a fitted effect of over 55% in size
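Chicken DT40 Tdp1-/- cells stably complemented with human TDP1 were seeded at 400 cells/well with DMSO in place of 20 nM camptothecin. After compound pinning, cells grew at least 48 hr at 37 °C; viability read by CellTiter-Glo luminescence.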
HT1080NT lethal – kills 2HG-producing HT-1080-NT fibrosarcoma cells. HT-1080-NT fibrosarcoma viability, CellTiter-Glo ATP luminescence, 48 h. Potency, µM (top dose mostly 46.1 µM), inactives show at the top dose activity, negative = less viability, most hits filed as cytotoxic. 360,000 tested, 1.6% active. AID 686970;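 note: NT is the 2HG producing partner of a matched IDH1 knockdown line; potency is the fitted concentration of half-maximal effect; 0% = DMSO-treated cells and -100% = media-only wells without cells; nearly all actives have a fitted effect of over 55% in size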
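Read-out is CellTiter-Glo luminescence after 10 minutes at room temperature, following 48 hours' compound treatment of HT-1080-NT cells (750 cells/well, RPMI, 5% FBS, 37 degrees C).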
ELG1 repair inh – ELG1-dependent DNA repair inhibition; HEK293T ELG1-luciferase reporter, luminescence, 16 h; DNA damage induced by 5-fluorouridine; Potency, µM (highest dose often 46.1 µM), for the others: top-dose activity change, negative = inhibition, usual class: inhibitors; 330,000 tested, 2.3% active; note: potency is the fitted concentration of half-maximal effect; nearly all actives have a fitted effect of over 55% in size
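5-Fluorouridine DNA damage + compound/DMSO, 2,000 cells/well, 16 h, 37 °C/5% CO2. ONE-Glo, 30 min RT, luminescence. Readout = decrease in reporter signal.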
HT1080 IDH1KD tx – toxicity to HT-1080 IDH1 knockdown cells (counter line); HT-1080 IDH1 knockdown viability, ATP luminescence, 48 h; Potency, µM (series often up to 46.1 µM), for the others: at the highest dose activity, negative = toxicity, usual class: cytotoxic; 360,000 tested, 2% active;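 note: potency is the fitted concentration of half-maximal effect; 0% = DMSO wells and -100% = cell-free medium wells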
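Viability of IDH1-knockdown HT-1080 fibrosarcoma cells was assessed by CellTiter-Glo after 48 h at 37 °C with titrated compound; concentration-effect curves were classified by fit quality and response size.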
IL1B secr inh – blocks inflammasome-driven IL-1 beta release. THP-1 LPS/ATP IL-1B secretion, AlphaLISA, 16 h; stronger effect = lower value. activity change, % at 57.5 µM. 360,000 tested, 4.7% active; in the data active = activity change below about -50%; inconclusive = mostly about -30% to -49%
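Secreted IL-1B measured by AlphaLISA bead assay after 16 h compound exposure of THP-1 cells; compounds (final up to 57.5 uM) added 1 h before LPS (250 ng/mL) and ATP (1.25 mM) stimulation; lower signal means less secretion.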
TDP1 cell CPT – DT40-hTDP1 cell growth loss with CPT | Potency, µM (top dose mostly 46.2 µM), inactives show top-dose activity change, negative = growth inhibition, most hits filed as inhibitors | 420,000 tested, 12% active | chicken DT40 Tdp1-/-;hTDP1 cells + 20 nM CPT, ATP luminescence, 48 h; note: potency is the fitted concentration of half-maximal effect; nearly all actives have a fitted effect of over 55% in size
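Cell growth measured by CellTiter-Glo luminescence after a minimum 48 h, 37 C compound exposure with 20 nM CPT in Tdp1-knockout DT40 cells stably expressing hTDP1, seeded 400/well; qHTS titration format.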
* = called active by the depositor; u = inconclusive; x = no result shown; [ ] = another dose, or the depositor's remark. Compounds with a hit are over-represented: about 19% of the library has one in this group of screens. Unless noted, calls come from the whole dose curve; as a rule, active = well fitted curve in the direction sought with a large enough effect; inconclusive = small, poorly fitted or top-dose-only effect, or another doubt; inactive = no such curve, though single readings can be large; an effect the other way counts as inactive or inconclusive. Unless noted, % is set by controls: 0 for no effect and ±100 for the full control effect.

SMILES	TDP1 cell noCPT	HT1080NT lethal	ELG1 repair inh	HT1080 IDH1KD tx	IL1B secr inh	TDP1 cell CPT
Cc1ccc(C(=O)N/N=C/c2cn(Cc3ccccc3)c3ccccc23)cn1	21µM*	-18%	6.5µM*	-24%	11	u
Cc1cccc(CNC(=O)CCCn2nc(C)c3c(C)n(-c4ccccc4)nc3c2=O)c1	u	2%	-1%	-6%	-12	-24%
O=C1CC(NS(=O)(=O)c2cc(F)ccc2F)CN1c1cccc(F)c1 (configuration not stated)	5%	2%	20%	1%	24	13%
C[C@@H]1CN([C@H](C)CO)S(=O)(=O)c2ccc(C#Cc3ccccc3)cc2O[C@@H]1CN(C)C(=O)CN(C)C	26µM*	-12%	x	-13%	-29	16µM*
CCN(CC)CCCN(C(=O)c1ccccc1C)c1nc(-c2ccc(OC)cc2)cs1	23µM*	-26%	u	-22%	-21	u
CCC(Sc1nc2nccnc2c(=O)n1Cc1ccc(F)cc1)C(=O)NC1CCCCC1 (configuration not stated)	u	x	x	x	x	21µM*
COc1cc([N+](=O)[O-])ccc1NC(=O)Oc1ccc(NC(C)=O)cc1	-5%	-20%	-8%	-21%	-8	-3%
CC1(C)OC(=O)C2(Cc3ccc(Cl)cc3N3CCCC32)C(=O)O1 (configuration not stated)	u	x	x	x	x	-9%
CC1CCC(NC(=O)C(C)N2C(=O)C3CCCCC3C2=O)CC1 (configuration not stated)	3%	-3%[9.24 µM]	29%	13%	8	5%
N#Cc1ccc(Cl)cc1NC(=O)CN1C(=O)C(=O)N(CCC2=CCCCC2)C1=O	-19%	0%	x	-6%	21	-10%
CC(=O)c1cccc(NS(=O)(=O)c2ccc(NC(=O)N3CCCCC3)cc2)c1	9.2µM*	u	11%	-30%	9	5.2µM*
COc1ccc(NC(=O)CSc2nc3ccc(Nc4nc(N5CCOCC5)nc(N5CCOCC5)n4)cc3s2)cc1	6.5µM*	2%	2.3µM*	2%	-10	12µM*
O=C(c1ccccc1NS(=O)(=O)c1ccc(F)cc1)N1CCCCC1	-9%	-1%	-3%	-1%	9	4%
CCN(c1ccccc1)c1nnc(NC(=O)Nc2ccc(Br)cc2)s1	3.7µM*	x	x	x	x	2.9µM*
CC(C)(C)c1ccc(-n2ncc3c2CCCC3NC(=O)CCCn2cncn2)cc1 (configuration not stated)	u	0%	-14%	-22%	-12	13µM*
Cc1cn2c(=O)cc(COc3cccc(NC(=O)c4ccc(C(C)(C)C)cc4)c3)nc2s1	16µM*	x	x	x	x	16µM*
CCCNC(=O)COc1ccc(-c2nn(C)c(=O)c3ccccc23)cc1	21µM*	-2%	-20%	2%	16	u
Cc1nc(N2CCOCC2)c2c(C(=O)NCc3ccc(Cl)cc3)c(C)oc2n1	-7%	x	x	x	x	2%
CSc1nnc(NC(=O)c2nc(S(=O)(=O)Cc3ccccc3F)ncc2Cl)s1	-84%	u	u	21µM*	-101*	2.9µM*
Cc1ccc2oc(C(=O)N(Cc3sccc3C)C3CCS(=O)(=O)C3)c(C)c2c1 (configuration not stated)	5.2µM*	x	x	x	x	5.8µM*
Cc1ccc(-c2nc3ccc(Br)cn3c2Cc2cccc(F)c2)cc1	u	u	x	u	-25	16µM*
Cc1nn2cc(-c3cccc(Cl)c3)cnc2c1Br	5.8µM*	-20%	u	u	10	u
CC(C)c1ccc(/C=C2\SC(N3CCOCC3)=NC2=O)cc1	u	1%	-11%	-29%	-65*	u
COc1ccc(OC)c(C(=O)CC2(O)C(=O)N(Cc3ccccc3C)c3ccccc32)c1 (configuration not stated)	5.8µM*	x	x	x	x	16µM*
O=C(Nc1cc([N+](=O)[O-])ccc1Cl)C(Sc1ccccc1)c1ccccc1 (configuration not stated)	u	-9%	-6%	-9%	-9	u
SMILES	TDP1 cell noCPT	HT1080NT lethal	ELG1 repair inh	HT1080 IDH1KD tx	IL1B secr inh	TDP1 cell CPT
Cc1ccc(C(OCC(O)CN2CCCCC2)c2ccccc2)cc1 (configuration not stated)	23µM*	-10%	-1%	0%	u	1%
COc1ccc(CNC(=O)c2sc3nc4c(c(C(F)(F)F)c3c2N)CCC4)cc1OC	16µM*	6%	u	2%	u	u
CCOC(=O)c1cc(-c2ccccc2)sc1NC(=O)c1ccc(OC)cc1	u	16%	11%	11%	-14	7.3µM*
Cc1cccc(N(CC(=O)NC2CCCC2)C(=O)CCC(=O)Nc2ccccn2)c1	2%	3%	-6%	8%	-17	-3%
Cc1nn(Cc2ccccc2)c(C)c1C(=O)OCC(=O)c1cc(C)n(C2CC2)c1C	18µM*	-49%	u	-28%	-58*	23µM*
CCc1[nH]nc2c1C(C(C)C)C(C#N)=C(N)O2 (configuration not stated)	u	-2%	1%	-9%	-84*	u
O=C(COC(=O)/C=C/c1ccc(C(F)(F)F)cc1)NCC1CCCO1 (configuration not stated)	u	0%	21%	1%	-5	u
COc1ccccc1Cc1c(C2CCCCC2)nc2c3ccccc3ccn12	u	4%	x	-18%	26	u
Oc1ccc(C2=NN(c3ccccc3)C(c3ccc(F)cc3)C2)cc1 (configuration not stated)	u	18µM*	-8%	26µM*	-98*	u
C=CCNC(=S)N/N=C/c1ccc(-c2cc(Cl)ccc2Cl)o1	u	1%	-1%	2%	2	u
Cc1cccc(C)c1OCc1cc(C(=O)N2CCN(c3ccc(F)cc3)CC2)no1	-24%	-4%	u	-15%	-51*	u
Cc1cc(S(=O)(=O)Nc2ccc3c(c2)n(C)c(=O)n3C)ccc1F	29µM*	-1%	16%	-6%	-18	21µM*
CCOc1ccc(CCNC(=O)CSc2ncn[nH]2)cc1OCC	-17%	1%	5%	4%	0	17%
Cc1cc(/C=N/Nc2ccc([N+](=O)[O-])cn2)c(C)n1-c1ccccc1	u	3%	u	5%	7	18µM*
C=C(C)CNC(=S)N/N=C(\C)c1ccc(OC)cc1	2.9µM*	9%	5%	2%	0	3.7µM*
O=c1ccn(C2OC(COP(=O)(O)OP(=O)(O)OP(=O)(O)O)C(O)C2O)c(=O)[nH]1 (configuration not stated)	-10%	x	x	x	x	-9%
O=C(c1ccco1)N1N=C(c2ccc3nccnc3c2)CC1c1ccccc1 (configuration not stated)	18µM*	-2%	-8%	-1%	-27	u
CN(Cc1ccc(F)cc1)C(=O)CNC(=O)C1CCCCC1	16%	10%	5%	15%	26	-7%
